Screening data (PubChem BioAssay)
Shown are actives, neighbours in structure and some others; about 11% of the full set was active somewhere.
AMA1-RON2 inh = AMA1-RON2 (P. falciparum) interaction inhibition; AlphaScreen AMA1-biotinylated RON2 peptide binding; Potency, µM (series often up to 58.2 µM), inactives show at the top dose activity change, negative = inhibition, actives largely listed as inhibitors; hit rate 0.2% among 360,000; AID 720542;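 note: 0% = vehicle wells and -100% = peptide control; nearly all actives have a fitted effect of over 45% in size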
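AMA1 (3D7) with his tag at 25 nM final met compounds first, then biotinylated RON2 peptide at 25 nM; detection used donor plus acceptor beads, 10 µg/mL apiece, read by AlphaScreen after 30 min at room temperature.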
Pf growth 48h = P. falciparum growth inhibition at 48 hours (one generation) | hit rate 5.9% among 310,000 | Potency, µM (highest dose often 28.7 µM), inactives show at the highest dose activity change, negative = inhibition, usual class: inhibitors | AID 504832 | P. falciparum luciferase growth in erythrocytes, 48 h; note: % is set by controls: 0 for no effect and ±100 for the full control effect
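First compound was added to culture medium, then infected red cells at 0.1% parasitemia and 2% hematocrit (final). After incubation at 37 C under 5% CO2, luciferase detection reagent was dispensed and light output recorded.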
Pf growth 96h = P. falciparum growth inhibition at 96 hour, primary screen for plastid delayed-death inhibitors. Potency, µM (series often up to 28.7 µM), without a hit: at the top dose activity change, negative = inhibition, actives largely listed as inhibitors. hit rate 6.9% among 320,000. P. falciparum luciferase reporter growth, 96 h; note: % is set by controls: 0 for no effect and ±100 for the full control effect
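P. falciparum expressing integrated firefly luciferase grown in erythrocytes (2% hematocrit, 0.05% parasitemia final) with compounds for 96 hours at 37 C, 5% CO2. Growth inhibition read as loss of luminescence after adding luciferase detection reagent.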
Sm TGR block = blocks Schistosoma mansoni thioredoxin glutathione reductase; Q962Y6; purified TGR, DTNB reduction, TNB absorbance 405 nm; Potency, µM (series often up to 114 µM), inactives show at the top dose activity change, negative = inhibition, usual class: inhibitors; hit rate 3% among 360,000; AID 485364; note: % is set by controls: 0 for no effect and ±100 for the full control effect; nearly all actives have a fitted effect of over 60% in size
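Kinetic colorimetric format: TGR-catalysed, NADPH-driven DTNB reduction monitored via TNB absorbance. Enzyme dispensed at 20 nM; compound exposure 15 min at room temperature before reaction start.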
NS1 function inh = influenza NS1 inhibition; Potency, µM (doses to about 46.1 µM), inactives show at the top dose activity, positive = more growth; hit rate 0.4% among 270,000; AID 2326; calls by dose curve; note: actives are rising curves; nearly all actives have a fitted effect of over 50% in size
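Growth recovery, yeast-based: influenza A NS1 expressed in S. cerevisiae causes slow growth, and suppressors are detected by OD600. The parent strain without NS1 is used as positive control.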
An asterisk follows results filed as active. Unless noted, calls come from the whole dose curve; as a rule, active = well fitted curve in the direction sought with a large enough effect; inconclusive = small, poorly fitted or top-dose-only effect, or another doubt; inactive = no such curve, though single readings can be large; an effect the other way counts as inactive or inconclusive. Potency is the fitted concentration of half-maximal effect.

`OCC1(CCOc2ccccc2)CCN(Cc2ccncc2)CC1` gave AMA1-RON2 inh 1%, Pf growth 48h inconclusive, Pf growth 96h inconclusive, Sm TGR block inconclusive and NS1 function inh 19%.
`CC(C)C[C@H]1CN=C(Nc2ccccc2)N1CCCC1CCCC1` gave AMA1-RON2 inh 28%, Pf growth 48h inconclusive, Pf growth 96h 12µM*, Sm TGR block 11% and NS1 function inh -40%.
Screening Cc1ccc(-c2nc(C3CCN(S(=O)(=O)c4ccc(C(C)(C)C)cc4)CC3)no2)cc1 returned AMA1-RON2 inh -4%, Pf growth 96h 2.9µM*, Sm TGR block 3% and NS1 function inh 7%.
`CSc1ccc(C(=O)C2CCCN(C(=O)c3nonc3C)C2)cc1` (stereo not given) gave AMA1-RON2 inh -22%, Pf growth 48h 15µM*, Pf growth 96h 29%, Sm TGR block 14% and NS1 function inh 0%.
For Cc1ccccc1-c1nc(CS(=O)CC(=O)NCc2ccccn2)c(C)o1 (stereo not given) the results were AMA1-RON2 inh 49%, Pf growth 48h -2%, Pf growth 96h -10%, Sm TGR block inconclusive and NS1 function inh 17%.
O=C(CN1C(=O)CSc2ccc(S(=O)(=O)N3CCCC3)cc21)NCc1ccccc1Cl was read as Sm TGR block 1%.
`COc1ccc(-c2ccc(CCC(=O)O)n2NC(=O)c2cccs2)cc1` gave AMA1-RON2 inh -1%, Pf growth 48h 16%, Pf growth 96h 14%, Sm TGR block -23% and NS1 function inh 6%.
Cc1ccc(C(c2nnnn2CC2CCCO2)N2CCN(C)CC2)cc1 (stereo not given) was read as AMA1-RON2 inh -7%, Pf growth 48h 19%, Pf growth 96h 2%, Sm TGR block -9% and NS1 function inh -1%.
CCOCCCNC(=O)C(NC(=O)CNC(C)=O)c1ccc(C)cc1 (stereo not given) was read as AMA1-RON2 inh 6%, Pf growth 48h 7%, Pf growth 96h 9.3µM*, Sm TGR block -9% and NS1 function inh 3%.
`Cc1ccccc1C(=O)NNc1ccc(-c2csnn2)cc1` gave AMA1-RON2 inh -28%, Pf growth 48h 1.9µM*, Pf growth 96h 13%, Sm TGR block -9% and NS1 function inh -35%.
Screening CCN(Cc1nc2cc(Cl)ccc2c(=O)[nH]1)C(=O)c1ccc(C)c(NC(=O)c2ccco2)c1 returned AMA1-RON2 inh 48%, Pf growth 48h 9.3µM*, Pf growth 96h 8.3µM* and Sm TGR block inconclusive.
For COc1cccc(C(C(=O)NC2CCCC2)N(C(=O)c2ccco2)c2ccccc2F)c1OC (stereo not given) the results were AMA1-RON2 inh -9%, Pf growth 48h 8.3µM*, Pf growth 96h 31%, Sm TGR block -9% and NS1 function inh 7%.
Screening Cc1ccc(CNC(=O)CCCCCn2c(=O)c3sccc3n(CC(=O)N3CCCCC3C)c2=O)cc1 (stereo not given) returned Sm TGR block -4%.
For CCOc1ccc(S(=O)(=O)NCC(c2ccco2)S(=O)(=O)c2cccs2)cc1 (stereo not given) the results were Sm TGR block 0.1µM*.
Screening FC(F)(F)c1ccc2c(c1)ncc1c(-c3ccccc3)nn(-c3ccccc3)c12 returned Sm TGR block 5%.
`O=c1[nH]c2cc3c(cc2cc1CN(CCO)S(=O)(=O)c1ccccc1Cl)OCCO3` gave AMA1-RON2 inh 4%, Pf growth 96h 0.66µM*, Sm TGR block -14% and NS1 function inh -9%.
For CC(C)C1N(C(N)=S)N=CC1(C)C (stereo not given) the results were AMA1-RON2 inh 4%, Pf growth 48h inconclusive, Pf growth 96h 9%, Sm TGR block -3% and NS1 function inh 5%.
CCOC(=O)C1C(=O)C=C(c2cccc(NS(C)(=O)=O)c2)CC1c1ccco1 (stereo not given) was read as AMA1-RON2 inh -1%, Pf growth 48h inconclusive, Pf growth 96h -12%, Sm TGR block 32µM* and NS1 function inh -11%.
Screening C[C@@H]1COc2c(N3CCN(C)CC3)c(F)cc3c(=O)c(C(=O)O)cn1c23 returned Pf growth 48h -3% and Pf growth 96h inconclusive.
`O=C(CCC(=O)N(CC(=O)NC1CCCC1)Cc1ccccc1)Nc1nccs1` gave AMA1-RON2 inh -1%, Pf growth 48h -4%, Pf growth 96h 1%, Sm TGR block 9% and NS1 function inh 9%.
Screening COc1ccc(NC(=O)CC2C(=O)N(c3ccc(OC)cc3)C(=O)N2CCC2=CCCCC2)cc1 (stereo not given) returned Sm TGR block 9%.
`COC(=O)c1cc(Br)ccc1N(Cc1cc(OC)cc(OC)c1)S(C)(=O)=O` gave AMA1-RON2 inh 17%, Pf growth 48h inconclusive, Pf growth 96h inconclusive and Sm TGR block 3%.
Screening CC(/C=N/NC(=O)c1cc(-c2ccccc2)nc2ccccc12)=C\c1ccco1 returned AMA1-RON2 inh 13%, Pf growth 48h -22%, Pf growth 96h inconclusive, Sm TGR block 2% and NS1 function inh 22%.
`Cn1c2ccccc2c2c(C(=O)NCc3ccco3)cn(C3CCCCC3)c(=O)c21` gave AMA1-RON2 inh 0%, Pf growth 96h inconclusive, Sm TGR block 79µM* and NS1 function inh 8%.
`COc1ccc(NC(=O)c2cc3c(s2)CCC(C)C3)cc1S(=O)(=O)N1CCOCC1` (stereo not given) gave AMA1-RON2 inh -7%, Pf growth 48h inconclusive, Pf growth 96h 7.4µM*, Sm TGR block 1% and NS1 function inh inconclusive.
